Bioassay records: PubChem BioAssay, several laboratories
tim10-1 inh = tim10-1 yeast growth inhibition; S. cerevisiae tim10-1 ts strain growth, BacTiter-Glo, 24 h; inhibition, % at 20 µM; 330,000 compounds, 2.2% hits;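 active means inhibition of at least 40%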;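 further: mutant grown at 25 °C; 0% = DMSO wells with yeast and 100% = wells holding no yeast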
PfHsp90 set2 = inhibits growth of yeast expressing Plasmodium falciparum Hsp90. inhibition, % at 9.4 µM. 310,000 compounds, 0.32% hits. AID 504621. S. cerevisiae expressing PfHsp90, BacTiter-Glo ATP, 48 h; yeast lacking PDR1 and PDR3 efflux regulators;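 active means every replicate shows inhibition above about 80%, whatever the replicate mean, limit read from the data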;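 further: 0% = DMSO neutral controls and 100% = 20 µM radicicol positive controls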
tim23-1 inh = tim23-1 yeast growth inhibition; S. cerevisiae tim23-1 growth, BacTiter-Glo luminescence, 24 h; inhibition, % at 20 µM; 330,000 compounds, 1.3% hits; AID 463212;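 active means growth inhibition of the mutant yeast at or above 50%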;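 further: temperature-sensitive mutant grown at 25 °C; plate controls were DMSO-treated mutant yeast for no effect and medium wells lacking yeast for full effect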
SUMO Mot1 rescue = inhibitors of SUMOylation pathway: yeast Mot1-301 growth rescue | S. cerevisiae Mot1-301 growth rescue, ATP luminescence, 38.5C; percent above DMSO median, 100 means doubled | growth rescue, % at 18.8 µM | 320,000 compounds, 1% hits | AID 2716;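 active means every valid replicate shows activation above 250% relative to neutral control wells; inactive means the rest, any valid replicate at or below 250%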;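 further: OY570 slx delta 5 strain wells were the positive control but not used for scaling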
TIM10 inh = TIM10 yeast growth inhibition; S. cerevisiae TIM10 strain growth, BacTiter-Glo luminescence, 24 h; inhibition, % at 10 µM; 330,000 compounds, 1.4% hits;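 active means inhibition of 40% or more at the single tested concentration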;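 further: wild-type TIM10 isogenic control strain grown at permissive 25 °C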
tim10-1 conf = tim10-1 yeast growth inhibition, confirmed; 7,400 compounds, 56% hits; AID 463213; S. cerevisiae tim10-1 ts strain growth, BacTiter-Glo, 24 h; shares compounds with tim10-1 inh; inhibition, % at 20 µM;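 active means inhibition of yeast growth at or above a set limit in either of two repeat tests at 20 µM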;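 further: tim10-1 mutant grown at permissive 25 °C to find synthetic lethal compounds; 0% = DMSO yeast wells and 100% = medium wells without yeast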
tim10 confirm = TIM10 yeast growth inhibition, confirmed; shares compounds with TIM10 inh; S. cerevisiae tim10 strain growth, BacTiter-Glo luminescence, 24 h; inhibition, % at 10 µM; 4,600 compounds, 63% hits; AID 463215;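 active means inhibition of yeast growth at or above a set limit in either of two replicates at 10 µM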;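 further: this counterscreen used the strain with wild-type TIM10; 0% = yeast with DMSO and 100% = medium wells lacking yeast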
Numbers without * were called inactive; . = not tested or not shown. An excerpt weighted towards active compounds, which were near 4.4% of everything screened.

SMILES | tim10-1 inh | PfHsp90 set2 | tim23-1 inh | SUMO Mot1 rescue | TIM10 inh | tim10-1 conf | tim10 confirm
O=C(CSc1nc2ccccc2[nH]1)N=Nc1c(O)[nH]c2ccccc12 | 3.1 | -4.3 | 5.1 | 21.7 | 7.8 | . | .
NC(=O)C1CCN(C(=O)CCNS(=O)(=O)c2ccccc2F)CC1 | 3.1 | 12.0 | 10.7 | -1.5 | -2.7 | . | .
Cc1cc(C)c2cccc(N)c2n1 | 17.9 | 18.5 | 10.4 | 232.0 | 15.1 | . | .
CCOCc1c(C(=O)NCc2ccccc2CN2CCCC2)oc2ccccc12 | 14.3 | -9.8 | 12.7 | 7.8 | 0.3 | . | .
O=C(NC12CC3CC(CC(C3)C1)C2)c1ccc(-c2cccc(Cl)c2)o1 | 47.3* | 29.6 | 47.3 | -12.4 | 46.7* | 35.6* | -17.5
O=C(CSc1nnc(CNC(=O)c2cccc(C(F)(F)F)c2)o1)NC1CCCC1 | 10.4 | 4.1 | -1.1 | -1.9 | 18.5 | . | .
CCOC(=O)c1ccc(NC(=O)c2cccc3c2C(=O)N(CC2CCCO2)C3)cc1 (centres undefined) | 47.0* | -41.2 | 35.9 | 27.7 | 17.9 | 43.3* | .
Cc1ccc(C)c(-n2c(C)cc(/C=N/NC(=O)c3c(C)nc4cc(C)ccn34)c2C)c1 | 53.4* | . | 38.7 | 260.4 | 41.8* | 31.5 | 27.0
CCc1ccc(NC2=CC(=O)CC(c3ccco3)C2)cc1 (centres undefined) | 41.7* | 8.4 | 36.6 | -9.3 | 40.9* | 26.3 | 16.0
N=c1c2c(-c3ccccc3)c(-c3ccccc3)n(Cc3ccccc3)c2ncn1CCO | 46.8* | -9.1 | 32.3 | -8.9 | 47.8* | 36.3* | 29.4
O=[N+]([O-])c1ccccc1SN(Cc1ccccc1)c1ccccn1 | 42.3* | -0.3 | 9.3 | 375.5* | 35.8 | 21.5 | .
O=S(=O)(Nc1ccccc1)c1ccc(Oc2ncc(C(F)(F)F)cc2Cl)cc1 | 48.8* | 8.6 | 25.0 | -4.0 | 49.2* | 46.3* | 51.0*
CCOC(=O)C1CCN(C(=O)C2CCC(=O)N(CC3CCCCC3)C2)CC1 (centres undefined) | -18.7 | 19.9 | -7.1 | -14.1 | 6.9 | . | .
COc1ccc(-c2onc(C)c2C)cc1S(=O)(=O)NCCc1ccco1 | 43.1* | 3.2 | 36.9 | 64.3 | -14.3 | 2.4 | .
NNc1nc2c(-c3ccc(F)cc3)nnn2c2ccccc12 | 46.0* | -16.5 | 25.6 | -4.5 | 74.2* | 55.5* | 72.9*
O=C(COCc1ccccc1)N[C@@H]1c2ccccc2CC[C@@H]1OCc1ccccc1 | 24.6 | -14.6 | 47.7 | . | -1.7 | . | .
COc1ccc(C(c2nnnn2Cc2ccccc2)N2CCN(c3ccccc3)CC2)cc1 (centres undefined) | 20.6 | -7.4 | 32.8 | 270.6 | 7.6 | . | .
O=C(c1ccccc1Nc1ccc(SC(F)F)cc1)N1CCCCCC1 | 43.9* | 23.4 | 38.1 | -9.5 | 51.1* | 33.6* | 33.4*
COC(=O)c1sc2ccccc2c1NC(=O)c1ccc(S(=O)(=O)N2CCC(C)CC2)cc1 | 9.4 | -4.2 | 2.1 | -4.5 | 14.8 | . | .
O=C(COC(=O)c1c[nH]c2ccccc12)Nc1ccc(F)cc1 | -1.5 | 3.6 | -2.5 | -25.9 | -3.9 | . | .
O=C(Nc1cc(Sc2nc3ccccc3s2)cc([N+](=O)[O-])c1)c1ccccc1 | 17.7 | -0.6 | 15.4 | -7.0 | 18.9 | . | .
COc1ccc(C(=O)Cn2c(C(=O)/C=C/c3ccccc3)nc3ccccc32)cc1 | 49.4* | -18.5 | 18.6 | 30.2 | 41.5* | 43.5* | 35.5*
Cc1ccccc1OCc1nnc(SCC(=O)N2CCc3ccccc32)n1C | 21.8 | . | 20.4 | -11.2 | 7.2 | . | .
CC(=O)c1cccc(NC(=O)C2C(c3ccccc3)C2(Cl)Cl)c1 (centres undefined) | 44.5* | 4.7 | 23.4 | 0.9 | 41.5* | 20.8 | 23.4
CCCCCC(=O)NC(=S)Nc1cccc(C(C)=O)c1 | 40.0 | 6.9 | 42.4 | -2.4 | 42.9* | 29.4 | 25.2
Cc1cc(NC(=O)COC(=O)C2CC(=O)N(c3ccc(Cl)cc3)C2)no1 (centres undefined) | 7.0 | 8.2 | 12.9 | 5.3 | 2.9 | . | .
Cc1cccc(N2CC(C(=O)Nc3ccccc3N3CCOCC3)CC2=O)c1C (centres undefined) | 0.1 | . | 6.0 | -5.1 | 3.7 | . | .
C[N+](C)(CCOc1ccccc1)Cc1ccccc1 | . | 4.8 | . | . | . | . | .
